Experimental findings from PubChem BioAssay (NCI) are described below.

Each structure is given as a SMILES string. About 83,000 compounds went through this panel and 20% of them were active in at least one assay; those are over-represented in the sample as a whole.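 For each line, cells grew in 96-well plates with the test compound present at a single concentration for 48 hours.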 Values without a mark were called inactive. Active and inactive are the calls of the source. *1 amine or outer side, *2 acyl side, *3 side chain or, on linkers, in order; H or OH if unused. Where a SMILES comes first, the peptide text is derived from it. [ ]: non-standard residue; d: D form. The star is where a group is joined. X5 = CCC(=O)CC1CC(C)CC(C(=O)[*:2])N1[*:1]; X4 = CCCCCCCCC(C)C(=O)*; Aib = CC(C)(N)C(=O)O; X6 = CC(CN(C)CCO)N*

This test deals with LOX IMVI melanoma. The test is described as follows: NCI-60 one-dose screen, 48 h (100 = growth as untreated, 0 = no growth, -100 = all killed). The following applies: 10 µM. The method, then: Growth inhibition of the LOX IMVI human tumor cell line is measured as a screen for anti-cancer activity. Cells are grown in 96 well plates and exposed to the test compound for 48 hours. Compounds are tested at a single concentration, which is 10^-5 M for most compounds. The reported endpoint is percent growth (GI% or GIPRCNT), where numbers from 0 - 100% represent growth inhibition, and numbers from -100% - 0 represent cell death. For example, a value of 40 represents 60% growth inhibition. A value of 0 means no net growth occurred over the course of the experiment. A value of -40 indicates 40% of cells at the beginning of the experiment died by the end of the experiment. A value of -100 means all cells are dead at the end of the experiment.
NCI-60 Human Tumor Cell Lines Screen was performed using the standard one-dose NCI protocol, which is described in more detail at https://dtp.cancer.gov/discovery_development/nci-60/default.htm.
Compounds with GIPRCNT values below 10 were considered active. Activity score was based on GIPRCNT using the following formula: […]
Score is 0 for GIPRCNT values of 100 or above, 50 for GIPRCNT values of 0, and 100 for GIPRCNT values of -100.
On to `COc1ccc(C(Cn2ccnc2)Sc2ccc(Cl)c(Cl)c2)cc1` (stereo not given), for which the growth is 84.4%. As for `Oc1c(C(Nc2ccccc2)c2ccccc2)ccc2cccnc12` (stereo not given), the growth was 31.6%.

For `O=C(CCl)N(c1ccccc1)c1ccccc1`, the growth was -36% (active). With `O=[N+]([O-])c1ccc(C2N(Cc3ccc(Cl)cc3)CCN2Cc2ccc(Cl)cc2)cc1` the figure was 96.9%.

Regarding `O=C(Cc1ccccc1)C(F)(F)F`, the growth was 96.5%. For `CC1(C)CCCC2=C1C(=O)N(SC(Cl)(Cl)Cl)C2=O`, the growth is 83.9%. The value for `COC1CC(C)C(OC)c2cc(O)cc(c2O)NC(=O)/C(C)=C/C=C\C(C)C(OC(N)=O)/C(C)=C\C(C)C1OC` (stereo not given) was 5.8% (active); that for `Cc1cc(C)c([I+]c2c(C)cc(C)cc2C)c(C)c1` was -89.2% (active). As to `CCc1cnc2ccccc2c1/C=C/c1ccc(N(C)C)cc1`, the growth is 43.7%. Regarding `O=C(c1ccccc1)c1cc2ccccc2oc1=O`, the growth was 89.8%. With `CCOc1ccc2c(c1)/C(=C\C=C\C1CC(C)C3CC(OCC)CCC3N1CC)CC(C)N2CC` (stereo not given) the figure was 16.3%; with `Cc1cc(C(=C2C=CC(=Nc3ccccc3)C=C2)c2ccc(Nc3ccccc3)cc2)ccc1N`, -93.8% (active). The value for `O=[N+]([O-])c1ccc(N2CCN(Cc3ccccc3)CC2)c2c1no[n+]2[O-]` was -36.3% (active); that for `CC(C)(C)c1ccc(O)c(-c2ccccc2)c1` was 103%; that for `CCc1cccc(CC)c1N1C(=O)C=CC1=O` was 106%.

Turning to `CCCCCCCCC(C)C(=O)N1CCCC1C(=O)N1C(CC(=O)CC)CC(C)CC1C(=O)NC(C)C(=O)NC(C)(C)C(=O)NC(C)(C)C(=O)NC(C(=O)NC(C)C(=O)NC(C)(C)C(=O)NC(C)(C)C(=O)NC(C)CN(C)CCO)C(C)CC` (stereo not given) (X4-P[X5]A[Aib][Aib]IA[Aib][Aib]-X6; configuration not given here), the growth was -69.5% (active). In the case of `Nc1ccc(C(=O)/C=C/c2ccccc2)cc1`, the growth is 84.9%.

Turning to `CN(C)c1ccc(C(C#N)(c2ccccc2)c2ccc(N(C)C)cc2)cc1`, the growth is 51.1%. The value for `Oc1cc(Cl)ccc1Cc1ccc(Cl)cc1O` was 50.6%; that for `Cc1nc(Sc2nc3ccc([N+](=O)[O-])cc3s2)sc1C` was -46.4% (active). With `O=[N+]([O-])CC(O)c1ccccc1` (stereo not given) the figure was 84.5%. Consider `COc1cc(OC)c(/C=C/c2c3ccccc3cc[n+]2C)c(OC)c1`, for which the growth is -39.1% (active). For the molecule `Oc1c(Cl)cc(Cl)cc1C(c1cc(Cl)cc(Cl)c1O)C(Cl)(Cl)Cl`, the growth is 0.701% (active). Consider `CCCOS(=O)(=O)c1ccccc1`, for which the growth is 103%. The value for `Oc1ccc(Nc2ccc3ccccc3c2)cc1` was 40.9%; that for `Cc1ccc(N2C(=O)C=CC2=O)cc1` was 97.7%; that for `O=C(NOC(=O)c1ccccc1)c1ccccc1` was 100%. The value for `CCCCCCCCCCCC(=O)OC(C)C(=O)NCCCC` (stereo not given) was 93.6%; that for `CCCCCCC1N=C(N)N=C(N)N1c1cccc(Cl)c1` (stereo not given) was 17.1%.

On to `O=C(NNc1ccccc1)OCc1ccccc1`, for which the growth was 20.8%. With `O=C1c2ccccc2C(=O)c2c(O)c(Cl)cc(O)c21`, the growth is 50.9%. With `CC1=CC(=O)C=CC1(C)C(Cl)(Cl)Cl` (stereo not given) the figure was 93%. With `Cc1cc(C)c(C#N)c(Sc2nc(C)c([N+](=O)[O-])c(C)c2C#N)n1` the figure was 1.66% (active); with `CCCCCCCCCCCC[N+]1(CCCCCCCCCCCC)CCCC(C)C1` (stereo not given), -80% (active); with `COC(=O)Nc1nc2ccc(C3(c4ccc(F)cc4)OCCO3)cc2[nH]1`, 45.2%.

In the case of `Nc1nc(-c2ccccc2)nc(N)c1N=O`, the growth is 66.7%. With `NC(CS/C(Cl)=C/Cl)C(=O)O` (stereo not given), the growth is -57.3% (active). The value for `Cc1cc(I)nc2ccccc12` was 100%; that for `COc1cc(/C=C/C(=O)CC(=O)/C=C/c2ccc(O)c(OC)c2)ccc1O` was 8.79% (active); that for `N#CCc1cccc2ccccc12` was 108%.
